Reference: the supplement of paper PMC7724964

Columns and labels:
Assay in all cases: phage ELISA signal ratio (GST-PRM binding over GST background); higher = stronger binding of peptide-phage to the PRM
[1] = target: T1, ZGPAT 120-268 zf-CCCH+TUDOR (domain begin residue: 120, domain end residue: 268), Q8N5A5
T1 chain: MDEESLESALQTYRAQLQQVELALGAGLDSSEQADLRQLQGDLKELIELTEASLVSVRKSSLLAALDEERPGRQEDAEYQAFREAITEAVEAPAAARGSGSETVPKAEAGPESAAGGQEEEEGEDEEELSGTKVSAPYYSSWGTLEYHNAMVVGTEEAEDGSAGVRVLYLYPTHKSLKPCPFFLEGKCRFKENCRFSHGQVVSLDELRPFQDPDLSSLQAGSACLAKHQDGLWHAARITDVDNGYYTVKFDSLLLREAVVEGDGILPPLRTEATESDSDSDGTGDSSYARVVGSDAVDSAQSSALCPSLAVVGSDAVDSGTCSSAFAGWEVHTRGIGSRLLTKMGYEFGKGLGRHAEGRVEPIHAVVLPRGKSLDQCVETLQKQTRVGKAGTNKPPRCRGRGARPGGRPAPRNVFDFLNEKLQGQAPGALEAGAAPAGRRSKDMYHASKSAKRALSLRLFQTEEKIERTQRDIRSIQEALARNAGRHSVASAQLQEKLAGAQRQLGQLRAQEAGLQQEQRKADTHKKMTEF
In short: (§1)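 Each value is the phage ELISA signal on the glutathione S-transferase (GST)-domain fusion divided by the signal on GST alone. Human peptide recognition domains were expressed in 96-well plates, fused to the C-terminus of GST, and selected against an M13 phage library carrying randomized, cysteine-free, glycine-flanked hexadecapeptides on the gene-8 major coat protein. After five selection rounds, approximately 48 individual clones from rounds 4 and 5 were tested by phage ELISA, and positive clones were sequenced.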

[2] = target: T2, YWHAH 2-246 14-3-3 (domain begin residue: 2, domain end residue: 246), Q04917
T2 chain: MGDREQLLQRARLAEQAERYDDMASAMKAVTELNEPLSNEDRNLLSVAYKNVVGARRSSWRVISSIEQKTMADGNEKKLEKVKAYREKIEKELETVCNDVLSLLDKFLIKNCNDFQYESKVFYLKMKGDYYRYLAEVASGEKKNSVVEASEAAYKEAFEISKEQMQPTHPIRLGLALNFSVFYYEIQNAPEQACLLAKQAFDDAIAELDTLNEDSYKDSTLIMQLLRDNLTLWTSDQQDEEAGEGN
In short: as §1

[3] = target: T3, WDR74 1-387 WD40 (domain begin residue: 1, domain end residue: 387), Q6RFH5
T3 chain: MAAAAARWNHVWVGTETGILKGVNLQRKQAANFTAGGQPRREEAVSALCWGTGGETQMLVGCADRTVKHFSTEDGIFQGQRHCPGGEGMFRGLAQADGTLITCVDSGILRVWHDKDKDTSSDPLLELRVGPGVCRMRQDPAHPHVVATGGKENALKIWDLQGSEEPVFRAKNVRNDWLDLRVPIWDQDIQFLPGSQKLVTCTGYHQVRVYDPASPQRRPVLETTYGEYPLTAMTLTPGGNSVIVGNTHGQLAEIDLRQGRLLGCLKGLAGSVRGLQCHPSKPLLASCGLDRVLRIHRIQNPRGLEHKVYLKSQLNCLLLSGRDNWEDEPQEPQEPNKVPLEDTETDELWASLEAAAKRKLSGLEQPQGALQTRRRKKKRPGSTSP
In short: as §1

[4] = target: T4, YWHAB 1-246 14-3-3 (domain begin residue: 1, domain end residue: 246), P31946
T4 chain: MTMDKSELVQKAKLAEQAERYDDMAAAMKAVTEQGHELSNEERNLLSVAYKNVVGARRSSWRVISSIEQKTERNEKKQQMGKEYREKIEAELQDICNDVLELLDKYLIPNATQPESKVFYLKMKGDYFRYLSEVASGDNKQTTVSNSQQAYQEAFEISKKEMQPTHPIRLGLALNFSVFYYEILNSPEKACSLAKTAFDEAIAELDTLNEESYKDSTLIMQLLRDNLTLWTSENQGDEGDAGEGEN
In short: as §1

[5] = target: T5, YWHAZ 1-245 14-3-3 (domain begin residue: 1, domain end residue: 245), P63104
T5 chain: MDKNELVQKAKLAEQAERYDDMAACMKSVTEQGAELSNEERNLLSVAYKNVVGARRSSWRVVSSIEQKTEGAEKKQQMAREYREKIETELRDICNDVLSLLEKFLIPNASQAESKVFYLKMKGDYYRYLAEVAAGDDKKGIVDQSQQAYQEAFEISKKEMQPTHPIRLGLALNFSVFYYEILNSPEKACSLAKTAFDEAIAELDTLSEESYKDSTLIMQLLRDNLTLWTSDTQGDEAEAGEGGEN
In short: as §1

[6] = target: T6, YWHAE 1-255 14-3-3 (domain begin residue: 1, domain end residue: 255), P62258
T6 chain: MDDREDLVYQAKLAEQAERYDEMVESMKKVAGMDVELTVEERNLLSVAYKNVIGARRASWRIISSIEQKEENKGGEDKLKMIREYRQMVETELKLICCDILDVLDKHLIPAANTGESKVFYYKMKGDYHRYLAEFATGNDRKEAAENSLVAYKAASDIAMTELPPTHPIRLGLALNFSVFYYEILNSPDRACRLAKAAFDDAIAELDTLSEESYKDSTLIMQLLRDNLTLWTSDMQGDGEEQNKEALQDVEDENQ
In short: as §1

[7] = target: T7, YWHAG 1-247 14-3-3 (domain begin residue: 1, domain end residue: 247), P61981
T7 chain: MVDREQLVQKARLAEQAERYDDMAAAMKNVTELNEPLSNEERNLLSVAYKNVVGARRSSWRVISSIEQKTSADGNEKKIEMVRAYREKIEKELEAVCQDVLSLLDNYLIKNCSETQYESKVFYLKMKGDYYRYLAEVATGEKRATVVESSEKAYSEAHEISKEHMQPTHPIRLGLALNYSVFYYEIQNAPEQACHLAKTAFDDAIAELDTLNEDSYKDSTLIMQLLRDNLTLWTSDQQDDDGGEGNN
In short: as §1

Question: SQAMDLNAGWPWDIVM was tested. Which “phage ELISA signal ratio” value [1] did it give?
Answer: 8.17

Question: How did the “phage ELISA signal ratio” value [2] turn out when VEYLDLANFDPMAGKW was run?
Answer: 26.2

Question: Which “phage ELISA signal ratio” value [3] does the source give for DFMSDMFLQQLDTVGL here?
Answer: 7.8

Question: How did the “phage ELISA signal ratio” value [4] turn out when VWPMPQTWAEWQDLLA was run?
Answer: 17.7

Question: HPPWWEPWHVEFLLQD was tested. Which “phage ELISA signal ratio” value [4] did it give?
Answer: 22.7

Question: For WHWPELQDLMSIGMDE, which “phage ELISA signal ratio” value [3] is on record?
Answer: 2.99

Question: How did the “phage ELISA signal ratio” value [4] turn out when QNIEFVWWHKEWLENQ was run?
Answer: 15.1

Question: What about the “phage ELISA signal ratio” value [5] of the same binder?
Answer: 6.38

Question: How did the “phage ELISA signal ratio” value [3] turn out when WEAIWDDMLTVQMPMA was run?
Answer: 5

Question: Which “phage ELISA signal ratio” value [3] does the source give for PALSDVWDSIPLEFAW here?
Answer: 6.43

Question: How did the “phage ELISA signal ratio” value [4] turn out when VVFSDYWVDWHVEYMG was run?
Answer: 11.9

Question: How did the “phage ELISA signal ratio” value [3] turn out when FDSYWEAAFDQLQMAE was run?
Answer: 7.17

Question: Which “phage ELISA signal ratio” value [6] does the source give for EWSVWDHVPRDWQTVG here?
Answer: 17.7

Question: Which “phage ELISA signal ratio” value [1] does the source give for DYMSTLFDSIPTHVST here?
Answer: 8.28

Question: SLEWLDLAQWTDPHQR was tested. Which “phage ELISA signal ratio” value [2] did it give?
Answer: 19.8

Question: For LEWLDLAQWHGGENSR, which “phage ELISA signal ratio” value [2] is on record?
Answer: 21

Question: With GDVSNLSEAMELWRSW as the binder, how does the “phage ELISA signal ratio” value [2] read?
Answer: 17.6

Question: How did the “phage ELISA signal ratio” value [7] turn out when PSPQPWWTDWHAEWVN was run?
Answer: 16.1

Question: For RPAWMDSATWLMIQEW, which “phage ELISA signal ratio” value [4] is on record?
Answer: 22

Question: PQSLQEAMVVWQTWSG was tested. Which “phage ELISA signal ratio” value [7] did it give?
Answer: 21.6

Question: How did the “phage ELISA signal ratio” value [5] turn out when EHPHYWTPWHVDYMLR was run?
Answer: 4.41

Question: YMQNLDTQWMLWLQGP was tested. Which “phage ELISA signal ratio” value [6] did it give?
Answer: 9.78

Question: With EPHMLYDMWREWVTAD as the binder, how does the “phage ELISA signal ratio” value [1] read?
Answer: 3.14

Question: Which “phage ELISA signal ratio” value [7] does the source give for HQQGDDWVIAEIPPFR here?
Answer: 19.8

Question: MPEYWVDWHMEYVQEM was tested. Which “phage ELISA signal ratio” value [5] did it give?
Answer: 28.1

Question: Which “phage ELISA signal ratio” value [1] does the source give for DYMSQLWDHMSVDIYP here?
Answer: 5.82

Question: Which “phage ELISA signal ratio” value [2] does the source give for MDWLDLAGQESLFPLW here?
Answer: 17.1

Question: For HKMEPWYTDWHADFLM, which “phage ELISA signal ratio” value [4] is on record?
Answer: 9.61

Question: How did the “phage ELISA signal ratio” value [3] turn out when DMWSQWEEWNAVMPWE was run?
Answer: 9.73

Question: With VKSYYTTWHVQWLMDW as the binder, how does the “phage ELISA signal ratio” value [5] read?
Answer: 6.31

Question: With DMWAMWHEWVEQEPQD as the binder, how does the “phage ELISA signal ratio” value [3] read?
Answer: 2.88

Question: DWFSSIIEAERQPVAD was tested. Which “phage ELISA signal ratio” value [3] did it give?
Answer: 5.4

Question: GLHQLDWLDLADIYPK was tested. Which “phage ELISA signal ratio” value [2] did it give?
Answer: 18.7
